In the library only some 14% were active in any assay of this set; here they are far more common.
Pf growth 96h = Primary qHTS for delayed death inhibitors of the malarial parasite plastid, 96 hour incubation; AID 504834, 2011; P. falciparum luciferase reporter growth, 96 h; 320,000 tested, 6.9% active; Potency, µM (series often up to 28.7 µM), usual class: inhibitors
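Plates of compound plus infected erythrocytes (2% hematocrit, 0.05% parasitemia final) incubate 96 hours, 37 C, 5% CO2. Detection reagent added; reduced luminescence from the parasites' luciferase reporter flags inhibition.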
HCMV antiviral = qHTS Assay for inhibitors of the human cytomegalovirus (HCMV); HFF cells, HCMV-luciferase reporter, 72 h; stronger effect = lower value; activity change, negative = inhibition, % at 57.5 µM; 410,000 tested, 4.5% active; in the data active = activity change below about -60%; inconclusive = no clear call, values can overlap the other calls; inactive = above about -39%
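Two compound doses tested in HFFs infected with HCMV-luciferase, MOI 1 PFU/cell, 72 h at 37C. Lysate luminescence read with OneGlo; data normalized against buffer-only and 10uM Salinomycin inhibitor controls.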
Pf growth 48h = Primary qHTS for delayed death inhibitors of the malarial parasite plastid, 48 hour incubation; P. falciparum luciferase growth in erythrocytes, 48 h; Potency, µM (titrated, usually from 28.7 µM), hits mostly inhibitors; 310,000 tested, 5.9% active; AID 504832, 2011
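Erythrocytes infected with P. falciparum carrying an integrated firefly luciferase reporter (2% hematocrit, 0.1% parasitemia final) were exposed to compounds in RPMI 1640 with 0.5% Albumax at 37 C, 5% CO2. Growth inhibition was scored as reduced luminescence.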
FBPA Giardia inh = qHTS Assay for Inhibitors of Fructose-1,6-bisphosphate Aldolase from Giardia Lamblia; A8B2U2; purified Giardia FBPA; Potency, µM (doses to about 59.6 µM), usual class: inhibitors; 290,000 tested, 0.71% active; AID 2451, 2010; note: nearly all actives have a fitted effect of over 55% in size
Target sequence (A8B2U2 whole entry, looked up): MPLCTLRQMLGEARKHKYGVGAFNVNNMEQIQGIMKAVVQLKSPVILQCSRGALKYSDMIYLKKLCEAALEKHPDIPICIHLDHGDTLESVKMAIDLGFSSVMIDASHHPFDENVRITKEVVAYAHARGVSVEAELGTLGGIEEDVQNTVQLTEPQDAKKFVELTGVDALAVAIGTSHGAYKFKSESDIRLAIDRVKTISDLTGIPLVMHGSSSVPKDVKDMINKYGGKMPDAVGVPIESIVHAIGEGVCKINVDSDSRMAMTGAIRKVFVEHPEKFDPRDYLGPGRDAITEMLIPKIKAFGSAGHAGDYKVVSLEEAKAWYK
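Giardia FBPA (40 nM reagent) was preincubated 10 min at RT with compound (up to 57.5 uM final), then substrate plus GAPDH/TPI/NAD/arsenate coupling system with diaphorase/resazurin was added; resorufin fluorescence (525/598 nm) was read after 20 min.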
Sm TGR block = qHTS Assay for the Inhibitors of Schistosoma Mansoni Peroxiredoxins | Schistosoma mansoni thioredoxin glutathione reductase (TGR), Q962Y6 | purified TGR, DTNB reduction, TNB absorbance 405 nm | Potency, µM (top dose mostly 114 µM), usual class: inhibitors | 360,000 tested, 3% active; note: nearly all actives have a fitted effect of over 60% in size
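First, TGR (20 nM dispensed) and NADPH were mixed with compound. Second, a 15 min room-temperature incubation followed. Third, further NADPH and then DTNB were added to start the reaction. Finally, TNB absorbance was monitored kinetically.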
Numbers stand for hits; n = inactive; u = inconclusive; x = not tested or not shown. Unless noted, calls come from the whole dose curve; as a rule, active = well fitted curve in the direction sought with a large enough effect; inconclusive = small, poorly fitted or top-dose-only effect, or another doubt; inactive = no such curve, though single readings can be large; an effect the other way counts as inactive or inconclusive.

SMILES | Pf growth 96h | HCMV antiviral | Pf growth 48h | FBPA Giardia inh | Sm TGR block
CC(C)CNC(=O)c1oc2ccccc2c1COc1ccccc1 | 10µM | u | 12µM | n | n
COC(=O)c1ccc(C(NC(=O)OCc2ccccc2)/C(=C/[C@@H](C)C(=O)NCc2ccncc2)c2cccnc2)cc1 (some centres undefined) | x | x | x | n | x
Cc1ccccc1C(=O)N(C)[C@H]1C[C@H]2c3[nH]c4ccccc4c3CCN2C(=O)[C@H]1[C@H](C)O | x | n | x | x | x
COc1cc(/C=C2\SC(=S)N(NS(=O)(=O)c3ccc(C)cc3)C2=O)ccc1O | n | n | u | n | u
CC(=O)c1ccc(NC(=O)C2C3CCC(C3)C2C(=O)O)cc1 (centres undefined) | 13µM | n | n | n | u
COc1ccc(CNC(=O)c2ccc(CNc3c(NC4CCCCC4)c(=O)c3=O)cc2)cc1 | u | n | n | n | n
O=C(N/N=C/c1ccc([N+](=O)[O-])o1)c1cn(-c2ccccc2)nc1-c1ccc(Cl)cc1 | u | n | 4.7µM | n | n
Oc1cccc(/C=N/N(Cc2ccccc2)c2ccccc2)c1 | u | u | 6.6µM | n | n
CC(NC(=O)c1ccc(Cl)c(S(=O)(=O)N2CCCCCC2)c1)c1cccnc1 (centres undefined) | u | u | 11.7µM | x | n
CC(C)Cn1c(SCC(=O)c2ccc(Cl)s2)nnc1-c1ccco1 | 11.7µM | n | x | n | u
COC(=O)CN=C1OC(=O)N2C(=O)C3=C4C(C[C@H]5C(=O)N(c6ccccc6)C(=O)[C@H]5[C@H]4[C@@]12Cc1ccccc1)[C@H]1C(=O)N(c2ccccc2)C(=O)[C@H]1[C@H]3C (some centres undefined) | x | x | x | n | x
O=C(NCC(c1ccc2c(c1)OCO2)N1CCOCC1)C(=O)Nc1ccc(Cl)cc1 (centres undefined) | x | u | x | x | n
COc1ccc(C)cc1NC(=O)Cn1c(=O)oc2cc(S(=O)(=O)N3CCCCCC3)ccc21 | x | u | x | x | n
Cc1nc(N)sc1-c1csc(Nc2ccccc2)n1 | n | n | n | n | n
O=C(O)CCC1(CCC(=O)O)c2ccccc2-c2ccccc21 | 6.57µM | n | n | n | n
CC(CCC(=O)Nc1nncs1)C(=O)O (centres undefined) | 11.7µM | n | n | n | n
O=C(CSc1nccn(-c2ccc(Br)cc2)c1=O)NCc1ccccc1 | u | u | 13µM | x | n
N#Cc1c([N+](=O)[O-])cc([N+](=O)[O-])cc1S(=O)(=O)Cc1ccccc1 | n | -99.0 | n | x | 0.355µM
COc1ccc(OC)c(NC(=O)CSc2ncnc3c2cnn3-c2ccccc2Cl)c1 | n | x | 10µM | n | u
Cc1cc(-n2c(C)cc(C(=O)CCl)c2C)no1 | u | -96 | n | n | 8.9µM
O=C(COC(=O)C12CC3CC(CC(C3)C1)C2)NCCc1ccccc1 | x | n | n | n | n
COc1ccc(NC(=O)c2ccc(CNc3c(NC4CCCCC4)c(=O)c3=O)cc2)cc1OC | 15µM | n | x | u | n
O=C(CSC1=NNC(c2ccccn2)S1)Nc1ccccc1 (centres undefined) | u | -97 | u | u | u
CN(C)c1ccc(C(CNS(=O)(=O)c2ccc(Br)cc2)N2CCCC2)cc1 (centres undefined) | x | n | x | x | n
CCO[C@H]1OC(C(=O)N2CCN(Cc3ccc4c(c3)OCO4)CC2)=C[C@@H](c2csc3ccccc23)[C@@H]1CCCO | u | n | 12µM | n | n
SMILES | Pf growth 96h | HCMV antiviral | Pf growth 48h | FBPA Giardia inh | Sm TGR block
Cc1ccc(C2(C)NC(=O)N(CC(=O)NCCC3=CCCCC3)C2=O)cc1 (centres undefined) | u | n | x | n | n
O=C(c1ccc(F)cc1)N1CCN(c2cc(=O)[nH]nc2-c2ccccc2)CC1 | u | n | u | n | n
Cc1cc(OCC(=O)N(C)C)c2c(-c3ccccc3)cc(=O)oc2c1 | 10µM | n | x | n | n
O=C(NNC(=O)c1ccccc1O)c1cccc(Br)c1 | n | n | n | n | n
Cn1c(=O)c2sccc2n2c(CCCC(=O)NCc3ccco3)nnc12 | u | n | n | n | n
COc1cc2c(cc1OC)CN(CC(=O)NC(=O)NCc1ccccc1)CC2 | u | n | 9.3µM | n | n
O=C(Nc1cc(Cl)cc(Cl)c1)N1CCCC1 | u | n | n | n | n
COC(=O)CN1C(=S)N(c2ccc(OC)cc2)C(=O)/C1=C/c1ccc(N2CCOCC2)cc1 | n | u | u | n | n
